In the supplement of paper PMC6555819:

Experiments:
Assay in all cases: PBM binding z-score (relative to random genomic background probes); higher = stronger binding; sequences stand for … in GC…GCGATTGACAGCGTAGAATGAAGG
[1] = test system: FXR:RXRa (NR concentration 270 nM, RXRa partner concentration 90 nM)
In short: (§1)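 Ligand-free nuclear receptor dimers were bound for 1 h to custom Agilent 4×180K protein-binding microarrays. Detection used antibodies against each partner (one per run). Binding z-scores rest on regression-normalized fluorescence, with random background probes as the reference.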

[2] = test system: LXRa:RXRa (NR concentration 270 nM, RXRa partner concentration 90 nM)
In short: as §1

[3] = test system: LXRa homodimer (NR concentration 270 nM)
In short: as §1

[4] = test system: LXRb:RXRa (NR concentration 270 nM, RXRa partner concentration 90 nM)
In short: as §1

[5] = test system: LXRb homodimer (NR concentration 270 nM)
In short: as §1

[6] = test system: PPARa:RXRa (NR concentration 270 nM, RXRa partner concentration 90 nM)
In short: as §1

[7] = test system: PPARg:RXRa (NR concentration 180 nM, RXRa partner concentration 90 nM)
In short: as §1

[8] = test system: PPARg:RXRa 270nM:90nM, anti-RXR (NR concentration 270 nM, RXRa partner concentration 90 nM)
In short: as §1

[9] = test system: PPARg:RXRa 30nM:10nM, anti-RXR (NR concentration 30 nM, RXRa partner concentration 10 nM)
In short: as §1

[10] = test system: PPARg:RXRa 90nM:30nM, anti-RXR (NR concentration 90 nM, RXRa partner concentration 30 nM)
In short: as §1

[11] = test system: PPARg:RXRa DBDmut IVT, anti-RXR (DBD mutation: RXRa K156A/R161A, NR concentration 270 nM, RXRa partner concentration 90 nM)
In short: as §1

[12] = test system: PPARg:RXRa IVT, anti-PPARg (NR concentration 270 nM, RXRa partner concentration 90 nM)
In short: as §1

[13] = test system: PPARg DBDmut:RXRa IVT, anti-PPARg (DBD mutation: PPARg1 K132A/R137A, NR concentration 270 nM, RXRa partner concentration 90 nM)
In short: as §1

[14] = test system: PPARg DBDmut IVT, anti-PPARg (DBD mutation: PPARg1 K132A/R137A, NR concentration 270 nM)
In short: as §1

[15] = test system: PPARg homodimer (NR concentration 180 nM)
In short: as §1

[16] = test system: PXR:RXRa (NR concentration 270 nM, RXRa partner concentration 90 nM)
In short: as §1

[17] = test system: PXR homodimer (NR concentration 270 nM)
In short: as §1

[18] = test system: RARa:RXR (NR concentration 270 nM, RXRa partner concentration 90 nM)
In short: as §1

[19] = test system: RARa homodimer (NR concentration 270 nM)
In short: as §1

[20] = test system: RARb:RXRa (NR concentration 270 nM, RXRa partner concentration 90 nM)
In short: as §1

Sequence | PBM binding z-score [1] | PBM binding z-score [2] | PBM binding z-score [3] | PBM binding z-score [4] | PBM binding z-score [5] | PBM binding z-score [6] | PBM binding z-score [7] | PBM binding z-score [8] | PBM binding z-score [9] | PBM binding z-score [10] | PBM binding z-score [11] | PBM binding z-score [12] | PBM binding z-score [13] | PBM binding z-score [14] | PBM binding z-score [15] | PBM binding z-score [16] | PBM binding z-score [17] | PBM binding z-score [18] | PBM binding z-score [19] | PBM binding z-score [20]
ACTATTAGTTGACTTATGGCAACCGATACGACGC | 0.061 | 0.293 | 0.179 | 0.682 | 0.995 | 0.117 | 1.04 | 0.488 | 0.748 | 0.352 | 0.0133 | 0.165 | 1.06 | 1.08 | 0.983 | 0.367 | 0.358 | 0.397 | 1.2 | 0.351
ATATTTAGGTTAAGGGTCATTCAGGTTGGTTCGC | 5.26 | 4.78 | 3.91 | 4.61 | 3.14 | 6.38 | 11 | 9.52 | 9.42 | 10.5 | 6.47 | 7.1 | 5.34 | 5.2 | 5.4 | 5.69 | 3.67 | 5.96 | 5.28 | 3.68
TGAATGAGGTTATTAGATCAGGGAACGTTGCAAA | 1.98 | 1.62 | 0.0291 | 1.3 | 0.0407 | 3.09 | 2.46 | 2.61 | 0.886 | 1.65 | 2.05 | 2.98 | 1.48 | 0.859 | 0.948 | 0.902 | 0.241 | 1.43 | 0.496 | 1.24
AGTCAAAGTTCACCTAGGTAACGTAAGATATGCT | 6.25 | 5.63 | 3.58 | 3.92 | 1.2 | 4.94 | 7.15 | 6.41 | 3.81 | 5.63 | 1.22 | 4.08 | 1.35 | 1.84 | 2.06 | 4.76 | 3.76 | 3.95 | 1.51 | 4.99
CGTCCAAGGTCAGTAGGTCAGTGAAAGCGACGTG | 4.68 | 3.18 | 0.336 | 2.78 | 0.0496 | 5.1 | 6.2 | 6 | 2.74 | 4.9 | 5.03 | 6.09 | 0.33 | 0.924 | 4.32 | 3.23 | 0.64 | 4.46 | 1.39 | 5
ATCGAAAGGTCGAGGTGAGTAAAGAGAAAGGGAA | 4.14 | 3.26 | 0.0324 | 2.59 | 0.664 | 4.57 | 3.27 | 3.83 | 1.09 | 2.5 | 0.198 | 1.99 | 1.11 | 0.693 | 1.75 | 2 | 0.184 | 2.88 | 0.627 | 3.95
TCTAGTTGGTAAAAGGTCACACACTCGAAATGCG | 5.62 | 5.67 | 4.26 | 5.25 | 1.91 | 5.95 | 8.69 | 8.46 | 8.09 | 9.72 | 3.1 | 5.1 | 1.72 | 2.8 | 5.34 | 5.37 | 2.68 | 6.35 | 5.12 | 4.93
GCATATAGGTAATACAAGGTGAAACTCCGATTGT | 1.27 | 2.79 | 0.554 | 0.988 | -0.38 | 1.83 | 1.5 | 1.04 | 0.514 | 0.842 | 4.64 | 3.25 | 1.19 | 0.842 | 0.705 | 0.857 | -0.379 | 1.52 | 0.524 | 0.667
CCGACTGGGGCATAACGTTACCATAAGCCAGCCC | -0.396 | -0.323 | -0.401 | -0.205 | -1.06 | 0.0712 | 0.89 | 0.484 | -0.471 | 0.117 | 2.66 | 1.66 | -0.938 | -1.07 | -0.33 | -0.824 | -0.237 | -0.522 | 0.566 | 0.162
AGAATAAGGTTAAGATCAGGGAAACAGAATACAT | 2.47 | 2.22 | 0.239 | 2.09 | 0.458 | 3.06 | 1.75 | 1.62 | 0.741 | 1.19 | 1.89 | 1.76 | 1.42 | 1.21 | 1.6 | 1.18 | 0.822 | 1.93 | 1.11 | 2.46
TCAGACAGGAGAAGGTAACTCAGGTACGCAGTCG | 0.934 | 1.47 | -0.171 | 0.452 | -0.646 | 0.384 | 0.666 | 1.78 | 3.37 | 2.69 | 2.06 | -0.153 | -0.44 | -0.387 | 0.0505 | 0.125 | -0.21 | 0.759 | 0.536 | 0.225
GCTATTAGTTGAAAGGACAACCGAATGATTCTCG | -0.0393 | -0.0503 | -0.151 | -0.41 | -0.0299 | 0.0455 | 0.857 | 1.45 | 0.556 | 0.958 | 0.447 | -0.166 | 0.553 | 0.18 | 0.735 | -0.372 | 0.0666 | -0.189 | 1.02 | 1.32
CCTAGTTGGTCAGGAGGTGACACACCGGATATGA | 0.076 | 0.0334 | 0.0506 | 0.214 | -0.0582 | 1.17 | 1.04 | 1.33 | 0.0174 | 0.666 | 0.676 | 2.36 | 0.321 | -0.109 | 1.41 | 0.171 | 0.895 | 0.496 | 0.818 | 1.25
AGAATGAGGTTTAGATCAGGGAAACAGAATACAT | 0.0195 | -0.0666 | -0.0558 | -0.395 | -0.223 | -0.306 | 0.649 | 0.00462 | 0.223 | 0.354 | -0.558 | -0.176 | 0.757 | 0.896 | -0.0172 | -0.27 | -0.0808 | -0.0668 | 0.721 | -0.105
TCTAGTTGGTCAAAGGTCACCCACTCGAAATGCG | 5.47 | 5.45 | 3.51 | 5.12 | 1.68 | 6.36 | 11.3 | 9.99 | 10.9 | 12.3 | 3.63 | 6.67 | 1.96 | 2.09 | 6.47 | 6.1 | 1.35 | 7.69 | 3.37 | 4.9
GCTGCTAGGTCAGGTTGGCCAGCTAACGGGTACG | 1.01 | 0.472 | -0.875 | 0.118 | -0.715 | 1.32 | 0.322 | 0.756 | -0.322 | 0.219 | 2.74 | 2.24 | -0.719 | -0.956 | 0.0382 | -0.079 | -0.624 | 0.336 | -0.755 | 3.1
AGAATGAGGTTACCAAAGATCAAGGAAACGCTTG | 2.13 | 7.01 | 0.25 | 4.24 | -0.325 | 3.7 | 2.89 | 3.09 | 1.08 | 2.26 | 3.78 | 3.43 | 0.922 | 0.563 | 0.97 | 2.06 | -0.325 | 2.48 | -0.42 | 2.25
